# Experimental data reported in PMC7862700, “An all-to-all approach to the identification of sequence-specific readers for epigenetic DNA modifications on cytosine”.
# Experiments:
# Test in all cases: DAPPL (digital affinity profiling via proximity ligation, sequencing); 10 mM Tris-HCl pH 7.5, 50 mM NaCl, 1 mM DTT, 4% glycerol, room temperature, 30 min; GST-TFs on glutathione beads, 16-mer random dsDNA library, 0.1% formaldehyde crosslink after washing; high values mean tight binding
# [1] = target: T1, FEV (Homo sapiens, UniProt Q99581 1-238); conditions: protein: recombinant; tags: N-terminal GST; dsDNA, one strand shown
# T1 sequence: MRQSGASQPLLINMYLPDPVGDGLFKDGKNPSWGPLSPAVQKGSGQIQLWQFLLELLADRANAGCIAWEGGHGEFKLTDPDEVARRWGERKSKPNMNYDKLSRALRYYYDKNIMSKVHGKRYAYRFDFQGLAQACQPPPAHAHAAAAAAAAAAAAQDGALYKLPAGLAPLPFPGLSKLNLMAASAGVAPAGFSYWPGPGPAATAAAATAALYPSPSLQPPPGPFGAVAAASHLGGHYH
# Summary of the method: (§1)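 Human transcription factors fused to GST were expressed in yeast, captured on glutathione beads, given DNA barcodes and pooled with a GST-only negative control. Pools were incubated with 200 nmole of a 16-mer random double-stranded DNA library in Tris/NaCl/DTT/glycerol buffer at room temperature for 30 min. They were then washed, crosslinked with 0.1% formaldehyde, proximity-ligated (BsaI/T4 ligase, 1 h, 37 °C), PCR-amplified and sequenced on an Illumina NextSeq500. Binding signal is each 6-mer's read frequency for a factor divided by its frequency for the GST control.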
# [2] = target: ETV5 (Homo sapiens, UniProt P41161 1-510); conditions: protein: recombinant; tags: N-terminal GST; dsDNA, one strand shown
# Summary of the method: as §1
# [3] = target: HSF1 (Homo sapiens, UniProt Q00613 1-529); conditions: protein: recombinant; tags: N-terminal GST; chain copies: 3; dsDNA, one strand shown
# Summary of the method: as §1
# [4] = target: T2, SPIC (Homo sapiens, UniProt Q8N5J4 1-248); conditions: protein: recombinant; tags: N-terminal GST; dsDNA, one strand shown
# T2 sequence: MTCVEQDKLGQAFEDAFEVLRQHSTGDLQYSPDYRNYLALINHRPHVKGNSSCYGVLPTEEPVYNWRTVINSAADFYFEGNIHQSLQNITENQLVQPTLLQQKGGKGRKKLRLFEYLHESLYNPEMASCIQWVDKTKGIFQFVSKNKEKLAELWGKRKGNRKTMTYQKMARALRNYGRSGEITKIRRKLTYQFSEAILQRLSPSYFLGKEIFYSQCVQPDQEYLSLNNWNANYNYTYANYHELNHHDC
# Summary of the method: as §1
# [5] = target: ELF4 (Homo sapiens, UniProt Q99607 1-663); conditions: protein: recombinant; tags: N-terminal GST; dsDNA, one strand shown
# Summary of the method: as §1
# [6] = target: T3, ELK4 (Homo sapiens, UniProt P28324-2 1-405); conditions: protein: recombinant; tags: N-terminal GST; dsDNA, one strand shown
# T3 sequence: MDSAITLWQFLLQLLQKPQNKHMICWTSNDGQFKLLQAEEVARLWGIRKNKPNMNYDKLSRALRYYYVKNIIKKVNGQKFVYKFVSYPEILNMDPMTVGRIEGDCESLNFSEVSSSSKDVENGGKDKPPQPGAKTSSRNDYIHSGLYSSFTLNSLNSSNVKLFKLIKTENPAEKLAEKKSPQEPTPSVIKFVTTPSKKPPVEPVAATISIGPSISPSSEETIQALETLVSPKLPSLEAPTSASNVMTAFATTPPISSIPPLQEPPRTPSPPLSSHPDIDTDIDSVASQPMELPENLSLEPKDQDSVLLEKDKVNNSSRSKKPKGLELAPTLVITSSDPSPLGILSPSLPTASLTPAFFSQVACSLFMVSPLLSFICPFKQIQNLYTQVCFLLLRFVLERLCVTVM
# Summary of the method: as §1
# [7] = target: T4, ETV2 (Homo sapiens, UniProt O00321 1-342); conditions: protein: recombinant; tags: N-terminal GST; dsDNA, one strand shown
# T4 sequence: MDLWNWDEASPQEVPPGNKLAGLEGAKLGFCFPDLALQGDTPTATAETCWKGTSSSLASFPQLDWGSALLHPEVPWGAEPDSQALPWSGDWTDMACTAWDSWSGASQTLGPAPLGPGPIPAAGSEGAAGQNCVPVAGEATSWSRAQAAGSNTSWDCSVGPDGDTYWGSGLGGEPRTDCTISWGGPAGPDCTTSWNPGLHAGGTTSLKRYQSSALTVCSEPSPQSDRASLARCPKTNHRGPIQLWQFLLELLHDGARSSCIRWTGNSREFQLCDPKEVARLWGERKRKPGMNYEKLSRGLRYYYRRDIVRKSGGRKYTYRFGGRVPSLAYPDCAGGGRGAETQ
# Summary of the method: as §1
# [8] = target: T5, ELF3 (Homo sapiens, UniProt P78545 1-371); conditions: protein: recombinant; tags: N-terminal GST; dsDNA, one strand shown
# T5 sequence: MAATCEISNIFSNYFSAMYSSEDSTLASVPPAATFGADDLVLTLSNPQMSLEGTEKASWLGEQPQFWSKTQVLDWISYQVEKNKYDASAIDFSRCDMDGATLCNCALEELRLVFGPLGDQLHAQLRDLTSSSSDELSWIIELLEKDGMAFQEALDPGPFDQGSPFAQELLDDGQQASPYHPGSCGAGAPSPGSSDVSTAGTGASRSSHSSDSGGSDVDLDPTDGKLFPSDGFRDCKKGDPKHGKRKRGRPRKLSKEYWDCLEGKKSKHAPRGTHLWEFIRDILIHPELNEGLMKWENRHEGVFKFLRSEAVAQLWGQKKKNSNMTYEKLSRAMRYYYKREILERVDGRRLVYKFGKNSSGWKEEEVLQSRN
# Summary of the method: as §1
# [9] = target: CRX (Homo sapiens, UniProt O43186 1-299); conditions: protein: recombinant; tags: N-terminal GST; dsDNA, one strand shown
# Summary of the method: as §1
# [10] = target: ETV1 (Homo sapiens, UniProt P50549 1-477); conditions: protein: recombinant; tags: N-terminal GST; dsDNA, one strand shown
# Summary of the method: as §1
# [11] = target: T6, ERF (Homo sapiens, UniProt P50548 1-548); conditions: protein: recombinant; tags: N-terminal GST; dsDNA, one strand shown
# T6 sequence: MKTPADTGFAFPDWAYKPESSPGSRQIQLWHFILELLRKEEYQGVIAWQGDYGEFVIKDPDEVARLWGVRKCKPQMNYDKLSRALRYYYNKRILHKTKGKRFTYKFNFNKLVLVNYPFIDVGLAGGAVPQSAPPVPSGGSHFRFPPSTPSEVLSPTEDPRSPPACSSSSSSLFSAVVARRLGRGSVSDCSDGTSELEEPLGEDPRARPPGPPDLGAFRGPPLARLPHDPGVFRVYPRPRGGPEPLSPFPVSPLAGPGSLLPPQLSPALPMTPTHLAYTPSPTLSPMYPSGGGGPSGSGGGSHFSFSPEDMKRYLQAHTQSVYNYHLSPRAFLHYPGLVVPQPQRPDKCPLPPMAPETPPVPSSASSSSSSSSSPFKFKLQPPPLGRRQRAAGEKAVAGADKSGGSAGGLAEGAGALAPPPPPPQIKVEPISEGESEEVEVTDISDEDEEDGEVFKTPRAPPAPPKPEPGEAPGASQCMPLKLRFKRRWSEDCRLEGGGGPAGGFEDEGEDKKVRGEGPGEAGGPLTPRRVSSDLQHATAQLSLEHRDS
# Summary of the method: as §1
# [12] = target: T7, ETV3L (Homo sapiens, UniProt Q6ZN32 1-361); conditions: protein: recombinant; tags: N-terminal GST; dsDNA, one strand shown
# T7 sequence: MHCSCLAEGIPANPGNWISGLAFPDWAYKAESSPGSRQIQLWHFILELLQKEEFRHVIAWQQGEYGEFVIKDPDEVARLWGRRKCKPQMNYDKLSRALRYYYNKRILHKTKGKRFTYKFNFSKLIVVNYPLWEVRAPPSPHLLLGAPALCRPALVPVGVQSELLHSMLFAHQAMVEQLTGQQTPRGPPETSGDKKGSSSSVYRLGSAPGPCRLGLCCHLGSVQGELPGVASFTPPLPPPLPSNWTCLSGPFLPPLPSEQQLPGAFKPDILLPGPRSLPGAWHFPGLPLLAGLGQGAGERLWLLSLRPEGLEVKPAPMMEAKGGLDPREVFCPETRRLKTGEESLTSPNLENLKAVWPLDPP
# Summary of the method: as §1
# [13] = target: T8, ETS2 (Homo sapiens, UniProt P15036 1-469); conditions: protein: recombinant; tags: N-terminal GST; dsDNA, one strand shown
# T8 sequence: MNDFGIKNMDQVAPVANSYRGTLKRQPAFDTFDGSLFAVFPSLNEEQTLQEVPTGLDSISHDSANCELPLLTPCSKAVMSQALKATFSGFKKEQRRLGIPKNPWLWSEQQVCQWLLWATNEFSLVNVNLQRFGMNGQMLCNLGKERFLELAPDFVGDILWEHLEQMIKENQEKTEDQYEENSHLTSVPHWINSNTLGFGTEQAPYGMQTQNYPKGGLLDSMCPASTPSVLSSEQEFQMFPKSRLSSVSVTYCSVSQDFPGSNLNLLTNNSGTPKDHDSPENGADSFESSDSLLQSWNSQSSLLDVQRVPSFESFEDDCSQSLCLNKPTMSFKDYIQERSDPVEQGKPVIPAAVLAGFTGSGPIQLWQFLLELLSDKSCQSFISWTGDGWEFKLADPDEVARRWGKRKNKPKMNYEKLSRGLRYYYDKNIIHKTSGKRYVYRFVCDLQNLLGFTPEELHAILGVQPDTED
# Summary of the method: as §1
# [14] = target: T9, SPDEF (Homo sapiens, UniProt O95238 1-335); conditions: protein: recombinant; tags: N-terminal GST; dsDNA, one strand shown
# T9 sequence: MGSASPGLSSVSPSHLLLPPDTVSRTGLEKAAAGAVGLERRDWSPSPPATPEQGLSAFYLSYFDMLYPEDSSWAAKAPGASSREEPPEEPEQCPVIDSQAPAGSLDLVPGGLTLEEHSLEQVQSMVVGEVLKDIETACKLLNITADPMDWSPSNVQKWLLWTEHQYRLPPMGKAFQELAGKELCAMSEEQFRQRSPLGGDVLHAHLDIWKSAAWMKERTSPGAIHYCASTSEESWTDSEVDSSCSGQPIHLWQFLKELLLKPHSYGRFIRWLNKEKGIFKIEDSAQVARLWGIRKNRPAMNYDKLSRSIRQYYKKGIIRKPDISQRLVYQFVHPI
# Summary of the method: as §1
# [15] = target: T10, ETV7 (Homo sapiens, UniProt Q9Y603 1-341); conditions: protein: recombinant; tags: N-terminal GST; dsDNA, one strand shown
# T10 sequence: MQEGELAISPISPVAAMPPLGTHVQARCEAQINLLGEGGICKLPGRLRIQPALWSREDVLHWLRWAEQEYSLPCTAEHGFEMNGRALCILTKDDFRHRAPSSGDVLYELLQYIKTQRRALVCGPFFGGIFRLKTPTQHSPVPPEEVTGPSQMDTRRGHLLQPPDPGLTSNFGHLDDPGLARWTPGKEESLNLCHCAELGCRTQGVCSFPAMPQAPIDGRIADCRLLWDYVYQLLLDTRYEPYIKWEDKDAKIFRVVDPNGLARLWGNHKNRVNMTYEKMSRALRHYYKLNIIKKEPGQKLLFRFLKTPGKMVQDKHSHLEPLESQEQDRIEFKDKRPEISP
# Summary of the method: as §1
# [16] = target: T11, ELF5 (Homo sapiens, UniProt Q9UKW6-2 1-255); conditions: protein: recombinant; tags: N-terminal GST; dsDNA, one strand shown
# T11 sequence: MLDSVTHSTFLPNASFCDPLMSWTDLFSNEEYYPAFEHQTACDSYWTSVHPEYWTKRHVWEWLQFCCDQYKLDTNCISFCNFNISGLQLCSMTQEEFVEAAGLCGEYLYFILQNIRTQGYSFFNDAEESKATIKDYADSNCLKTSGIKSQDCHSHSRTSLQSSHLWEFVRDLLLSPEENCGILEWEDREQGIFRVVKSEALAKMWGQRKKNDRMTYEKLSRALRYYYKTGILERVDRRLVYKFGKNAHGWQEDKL
# Summary of the method: as §1
# [17] = target: T12, ETV3 (Homo sapiens, UniProt P41162-2 1-143); conditions: protein: recombinant; tags: N-terminal GST; dsDNA, one strand shown
# T12 sequence: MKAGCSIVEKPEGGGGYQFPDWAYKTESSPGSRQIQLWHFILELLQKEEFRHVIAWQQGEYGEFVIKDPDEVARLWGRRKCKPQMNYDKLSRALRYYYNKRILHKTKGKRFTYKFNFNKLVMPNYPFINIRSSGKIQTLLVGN
# Summary of the method: as §1
# [18] = target: ETV6 (Homo sapiens, UniProt P41212 1-452); conditions: protein: recombinant; tags: N-terminal GST; dsDNA, one strand shown
# Summary of the method: as §1
# Chain of CRX (O43186 whole entry): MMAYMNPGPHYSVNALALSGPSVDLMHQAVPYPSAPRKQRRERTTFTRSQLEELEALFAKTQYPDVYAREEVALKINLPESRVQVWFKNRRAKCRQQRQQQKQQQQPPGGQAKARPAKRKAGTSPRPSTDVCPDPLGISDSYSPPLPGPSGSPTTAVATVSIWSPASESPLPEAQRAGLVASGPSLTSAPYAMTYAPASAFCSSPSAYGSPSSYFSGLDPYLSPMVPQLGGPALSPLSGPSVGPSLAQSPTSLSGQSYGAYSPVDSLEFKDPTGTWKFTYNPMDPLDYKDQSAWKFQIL
# Chain of HSF1 (Q00613 whole entry): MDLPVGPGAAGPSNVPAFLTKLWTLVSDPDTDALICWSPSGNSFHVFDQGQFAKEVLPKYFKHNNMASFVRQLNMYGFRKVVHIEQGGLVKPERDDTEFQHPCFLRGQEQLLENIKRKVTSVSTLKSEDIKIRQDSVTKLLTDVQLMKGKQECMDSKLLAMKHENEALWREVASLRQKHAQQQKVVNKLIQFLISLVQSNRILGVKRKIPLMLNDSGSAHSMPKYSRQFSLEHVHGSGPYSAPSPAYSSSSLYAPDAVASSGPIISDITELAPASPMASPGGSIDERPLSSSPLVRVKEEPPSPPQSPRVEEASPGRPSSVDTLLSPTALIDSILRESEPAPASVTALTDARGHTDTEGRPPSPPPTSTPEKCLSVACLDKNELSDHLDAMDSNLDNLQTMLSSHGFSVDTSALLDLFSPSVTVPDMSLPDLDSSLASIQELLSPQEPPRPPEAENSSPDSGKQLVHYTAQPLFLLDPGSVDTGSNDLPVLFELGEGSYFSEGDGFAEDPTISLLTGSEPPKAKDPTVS
# Chain of ETV5 (P41161 whole entry): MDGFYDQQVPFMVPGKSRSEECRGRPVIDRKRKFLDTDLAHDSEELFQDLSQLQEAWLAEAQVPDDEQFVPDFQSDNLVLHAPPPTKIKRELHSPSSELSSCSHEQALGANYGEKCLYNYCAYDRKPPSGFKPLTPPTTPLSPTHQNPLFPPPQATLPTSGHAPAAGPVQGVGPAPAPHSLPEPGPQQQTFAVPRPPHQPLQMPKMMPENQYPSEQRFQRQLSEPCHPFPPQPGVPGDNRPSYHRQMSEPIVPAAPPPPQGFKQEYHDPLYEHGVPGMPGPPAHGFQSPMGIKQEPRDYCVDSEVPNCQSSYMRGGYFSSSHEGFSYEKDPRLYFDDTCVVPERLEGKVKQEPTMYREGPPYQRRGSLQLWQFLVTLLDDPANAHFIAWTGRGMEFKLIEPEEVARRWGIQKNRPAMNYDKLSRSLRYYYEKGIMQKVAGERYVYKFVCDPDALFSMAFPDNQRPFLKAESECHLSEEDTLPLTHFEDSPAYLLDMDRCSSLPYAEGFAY
# Chain of ETV6 (P41212 whole entry): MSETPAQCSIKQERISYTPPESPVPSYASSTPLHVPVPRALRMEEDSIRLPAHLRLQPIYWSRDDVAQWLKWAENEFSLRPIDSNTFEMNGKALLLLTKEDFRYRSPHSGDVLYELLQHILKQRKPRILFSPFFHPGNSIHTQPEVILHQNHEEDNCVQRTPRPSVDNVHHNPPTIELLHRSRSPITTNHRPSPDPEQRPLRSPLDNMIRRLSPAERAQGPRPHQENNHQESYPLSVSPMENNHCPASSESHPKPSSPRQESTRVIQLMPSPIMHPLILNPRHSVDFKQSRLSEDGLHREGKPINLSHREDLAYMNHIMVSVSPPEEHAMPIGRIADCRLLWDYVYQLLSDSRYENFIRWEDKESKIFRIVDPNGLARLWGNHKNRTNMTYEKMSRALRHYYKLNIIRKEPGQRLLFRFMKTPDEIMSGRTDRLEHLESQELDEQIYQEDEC
# Chain of ELF4 (Q99607 whole entry): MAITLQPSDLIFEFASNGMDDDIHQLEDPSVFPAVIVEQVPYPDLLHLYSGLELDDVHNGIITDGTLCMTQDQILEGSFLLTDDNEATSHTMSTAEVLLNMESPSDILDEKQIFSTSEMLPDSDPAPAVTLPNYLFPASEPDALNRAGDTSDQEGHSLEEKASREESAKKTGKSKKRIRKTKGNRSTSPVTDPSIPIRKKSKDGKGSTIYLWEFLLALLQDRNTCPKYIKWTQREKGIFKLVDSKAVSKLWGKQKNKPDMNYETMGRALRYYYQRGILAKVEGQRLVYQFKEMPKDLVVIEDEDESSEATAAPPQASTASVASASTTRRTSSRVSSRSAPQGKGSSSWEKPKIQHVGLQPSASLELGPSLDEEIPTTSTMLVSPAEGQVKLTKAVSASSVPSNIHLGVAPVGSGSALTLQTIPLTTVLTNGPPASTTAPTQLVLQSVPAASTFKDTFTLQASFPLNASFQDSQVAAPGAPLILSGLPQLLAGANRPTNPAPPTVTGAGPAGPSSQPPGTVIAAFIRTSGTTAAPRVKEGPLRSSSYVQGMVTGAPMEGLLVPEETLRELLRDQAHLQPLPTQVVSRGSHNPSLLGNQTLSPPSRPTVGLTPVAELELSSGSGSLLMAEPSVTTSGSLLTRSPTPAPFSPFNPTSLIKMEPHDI
# Chain of ETV1 (P50549 whole entry): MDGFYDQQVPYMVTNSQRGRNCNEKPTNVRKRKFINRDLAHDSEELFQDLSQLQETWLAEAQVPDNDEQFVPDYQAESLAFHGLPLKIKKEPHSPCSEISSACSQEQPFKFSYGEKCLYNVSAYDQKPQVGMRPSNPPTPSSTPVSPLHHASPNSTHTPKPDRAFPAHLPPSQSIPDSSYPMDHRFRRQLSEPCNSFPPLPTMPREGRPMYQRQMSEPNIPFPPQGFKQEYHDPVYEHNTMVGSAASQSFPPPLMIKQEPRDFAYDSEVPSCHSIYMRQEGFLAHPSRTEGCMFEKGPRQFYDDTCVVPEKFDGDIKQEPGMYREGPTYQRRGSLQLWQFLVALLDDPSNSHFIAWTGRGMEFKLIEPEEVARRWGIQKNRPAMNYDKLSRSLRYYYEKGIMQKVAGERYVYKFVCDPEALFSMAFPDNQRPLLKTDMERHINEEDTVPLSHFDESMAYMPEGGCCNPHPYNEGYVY
sequence,measurement,setting,value
ATAAAT,binding signal,[1],"1.11 fold enrichment (6-mer frequency, TF over GST control)"
same,binding signal,[2],"1.22 fold enrichment (6-mer frequency, TF over GST control)"
same,binding signal,[3],"1.41 fold enrichment (6-mer frequency, TF over GST control)"
same,binding signal,[4],"1.16 fold enrichment (6-mer frequency, TF over GST control)"
same,binding signal,[5],"1.16 fold enrichment (6-mer frequency, TF over GST control)"
same,binding signal,[6],"1.17 fold enrichment (6-mer frequency, TF over GST control)"
same,binding signal,[7],"1.13 fold enrichment (6-mer frequency, TF over GST control)"
same,binding signal,[8],"1.24 fold enrichment (6-mer frequency, TF over GST control)"
same,binding signal,[9],"1.75 fold enrichment (6-mer frequency, TF over GST control)"
same,binding signal,[10],"1.13 fold enrichment (6-mer frequency, TF over GST control)"
same,binding signal,[11],"1.19 fold enrichment (6-mer frequency, TF over GST control)"
same,binding signal,[12],"1.18 fold enrichment (6-mer frequency, TF over GST control)"
same,binding signal,[13],"1.19 fold enrichment (6-mer frequency, TF over GST control)"
same,binding signal,[14],"1.17 fold enrichment (6-mer frequency, TF over GST control)"
same,binding signal,[15],"1.14 fold enrichment (6-mer frequency, TF over GST control)"
same,binding signal,[16],"1.08 fold enrichment (6-mer frequency, TF over GST control)"
same,binding signal,[17],"1.19 fold enrichment (6-mer frequency, TF over GST control)"
same,binding signal,[18],"1.25 fold enrichment (6-mer frequency, TF over GST control)"
